Results reported in PubChem BioAssay AID1159580 (chemical genetic matrix, 2015).
Among all 5,500 compounds or so, about 2,000 (36%) were called active. Not shown: some 18% with an inconclusive outcome. No stated cut-off is given here; in the data, active means normalized growth mostly below about 0.91 (no sharp cut-off); inconclusive means no clear call, values can overlap the other calls; inactive means mostly above about 0.92. The list shows a part of the results.

Experiment: chemical genetic growth profiling, strain panel (AID 1159580);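 further: tested at 20 µM; growth read once vehicle control cultures reached saturation at 30 °C; 1 = growth at the plate median or of vehicle wells; lower values mean less growth of the strain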
Settings: growth OD

Measured: normalized growth

NC[C@H]1O[C@H](OC2[C@@H](N)C[C@@H](N)[C@H](O[C@H]3O[C@H](CO)[C@@H](O)[C@H](N)[C@H]3O)[C@H]2O)[C@H](O)[C@@H](O)[C@@H]1O (some centres undefined)
inactive: S. cerevisiae deletion strains, locus YJR066W, strain TOR1, active compounds read low 0.956 | S. cerevisiae deletion strains, locus YJR075W, strain HOC1, active compounds read low 0.996 | S. cerevisiae deletion strains, locus YKL009W, strain mrt4, active compounds read low 0.985 | S. cerevisiae deletion strains, locus YKL068W, active compounds read low 0.986 | S. cerevisiae deletion strains, locus YKL085W, strain MDH1 (second series), active compounds read low 0.98 | S. cerevisiae deletion strains, locus YKL085W, strain MDH1, active compounds read low 0.98 | S. cerevisiae deletion strains, locus YKL160W, strain elf1, active compounds read low 0.979 | S. cerevisiae deletion strains, locus YKR001C, strain vps1, active compounds read low 0.994 | S. cerevisiae deletion strains, locus YKR026C, strain gcn3, active compounds read low 0.998 | S. cerevisiae deletion strains, locus YKR091W, strain srl3, active compounds read low 1.01 | S. cerevisiae deletion strains, locus YLL001W, strain dnm1, active compounds read low 0.973 | S. cerevisiae deletion strains, locus YLL026W, active compounds read low 1.01 | S. cerevisiae deletion strains, locus YLL041C, strain sdh2, active compounds read low 0.999 | S. cerevisiae deletion strains, locus YLR027C, strain aat2, active compounds read low 1.01 | S. cerevisiae deletion strains, locus YLR039C, strain RIC1, active compounds read low 0.927 | S. cerevisiae deletion strains, locus YLR058C, strain SHM2, active compounds read low 0.978 | S. cerevisiae deletion strains, locus YLR102C, strain apc9, active compounds read low 0.984 | S. cerevisiae deletion strains, locus YLR113W, strain HOG1, active compounds read low 1 | S. cerevisiae deletion strains, locus YLR221C, strain rsa3, active compounds read low 1.01 | S. cerevisiae deletion strains, locus YLR258W, strain gsy2, active compounds read low 1 | S. cerevisiae deletion strains, locus YLR262C, strain YPT6 (second series), active compounds read low 0.994 | S. cerevisiae deletion strains, locus YLR262C, strain YPT6, active compounds read low 1.04 | S. cerevisiae deletion strains, locus YLR268W, strain sec22, active compounds read low 0.986 | S. cerevisiae deletion strains, locus YLR320W, strain mms22, active compounds read low 0.987 | S. cerevisiae deletion strains, locus YLR330W, strain CHS5, active compounds read low 0.993 | S. cerevisiae deletion strains, locus YLR342W, strain FKS1 (second series), active compounds read low 1 | S. cerevisiae deletion strains, locus YLR342W, strain FKS1, active compounds read low 0.995 | S. cerevisiae deletion strains, locus YLR357W, strain rsc2, active compounds read low 0.979 | S. cerevisiae deletion strains, locus YLR370C, strain arc18, active compounds read low 0.993 | S. cerevisiae deletion strains, locus YLR371W, strain rom2, active compounds read low 0.981 | S. cerevisiae deletion strains, locus YLR384C, strain iki3, active compounds read low 0.994 | S. cerevisiae deletion strains, locus YLR418C, strain cdc73, active compounds read low 0.97 | S. cerevisiae deletion strains, locus YML016C, strain PPZ1, active compounds read low 0.99 | S. cerevisiae deletion strains, locus YML032C, strain rad52, active compounds read low 0.984 | S. cerevisiae deletion strains, locus YML120C, strain ndi1, active compounds read low 0.999 | S. cerevisiae deletion strains, locus YML124C, strain tub3, active compounds read low 0.984 | S. cerevisiae deletion strains, locus YMR058W, strain fet3, active compounds read low 1 | S. cerevisiae deletion strains, locus YMR078C, strain ctf18, active compounds read low 0.969 | S. cerevisiae deletion strains, locus YMR125W, strain sto1, active compounds read low 0.973 | S. cerevisiae deletion strains, locus YMR129W, active compounds read low 0.997 | S. cerevisiae deletion strains, locus YMR205C, strain PFK2, active compounds read low 0.975 | S. cerevisiae deletion strains, locus YMR223W, strain ubp8, active compounds read low 0.957 | S. cerevisiae deletion strains, locus YMR231W, strain pep5, active compounds read low 0.993 | S. cerevisiae deletion strains, locus YMR263W, strain SAP30, active compounds read low 0.999 | S. cerevisiae deletion strains, locus YMR307W, strain GAS1, active compounds read low 1.03 | S. cerevisiae deletion strains, locus YNL067W, strain RPL9B, active compounds read low 0.997 | S. cerevisiae deletion strains, locus YNL071W, strain lat1, active compounds read low 0.998 | S. cerevisiae deletion strains, locus YNL153C, strain GIM3, active compounds read low 0.993 | S. cerevisiae deletion strains, locus YNL183C, strain NPR1, active compounds read low 0.969 | S. cerevisiae deletion strains, locus YNL209W, strain ssb2, active compounds read low 0.996 | S. cerevisiae deletion strains, locus YNL233W, strain BNI4, active compounds read low 0.993 | S. cerevisiae deletion strains, locus YNL248C, strain rpa49, active compounds read low 0.988 | S. cerevisiae deletion strains, locus YNL250W, strain rad50, active compounds read low 0.974 | S. cerevisiae deletion strains, locus YNL271C, strain bni1, active compounds read low 0.978 | S. cerevisiae deletion strains, locus YNL298W, strain CLA4, active compounds read low 0.97 | S. cerevisiae deletion strains, locus YNL307C, strain MCK1, active compounds read low 0.971 | S. cerevisiae deletion strains, locus YNL322C, strain KRE1 (second series), active compounds read low 0.986 | S. cerevisiae deletion strains, locus YNL322C, strain KRE1, active compounds read low 0.996 | S. cerevisiae deletion strains, locus YNR049C, strain mso1, active compounds read low 0.992 | S. cerevisiae deletion strains, locus YNR052C, strain pop2, active compounds read low 0.973 | S. cerevisiae deletion strains, locus YOL006C, strain TOP1, active compounds read low 0.968 | S. cerevisiae deletion strains, locus YOL012C, strain htz1 1.24 | S. cerevisiae deletion strains, locus YOL147C, strain pex11, active compounds read low 0.982 | S. cerevisiae deletion strains, locus YOR001W, strain rrp6, active compounds read low 1.02 | S. cerevisiae deletion strains, locus YOR061W, strain CKA2, active compounds read low 0.989 | S. cerevisiae deletion strains, locus YOR069W, strain VPS5, active compounds read low 0.989 | S. cerevisiae deletion strains, locus YOR070C, strain gyp1, active compounds read low 0.998 | S. cerevisiae deletion strains, locus YOR080W, strain dia2, active compounds read low 1 | S. cerevisiae deletion strains, locus YOR083W, strain WHI5, active compounds read low 0.988 | S. cerevisiae deletion strains, locus YOR106W, strain vam3, active compounds read low 0.976 | S. cerevisiae deletion strains, locus YOR136W, strain idh2, active compounds read low 0.984 | S. cerevisiae deletion strains, locus YOR144C, strain elg1, active compounds read low 0.987 | S. cerevisiae deletion strains, locus YOR184W, strain ser1, active compounds read low 0.971 | S. cerevisiae deletion strains, locus YOR231W, strain MKK1, active compounds read low 0.983 | S. cerevisiae deletion strains, locus YOR265W, strain rbl2, active compounds read low 1 | S. cerevisiae deletion strains, locus YOR270C, strain vph1, active compounds read low 1.02 | S. cerevisiae deletion strains, locus YOR290C, strain snf2, active compounds read low 0.949 | S. cerevisiae deletion strains, locus YOR316C, strain cot1, active compounds read low 0.98 | S. cerevisiae deletion strains, locus YPL051W, strain arl3, active compounds read low 0.992 | S. cerevisiae deletion strains, locus YPL078C, strain atp4, active compounds read low 0.992 | S. cerevisiae deletion strains, locus YPL106C, strain sse1, active compounds read low 0.998 | S. cerevisiae deletion strains, locus YPL240C, strain hsp82, active compounds read low 0.987 | S. cerevisiae deletion strains, locus YPL256C, strain CLN2, active compounds read low 0.994 | S. cerevisiae deletion strains, locus YPR119W, strain clb2, active compounds read low 0.977 | S. cerevisiae deletion strains, locus YPR141C, strain kar3, active compounds read low 0.962 | S. cerevisiae deletion strains, locus YPR163C, strain tif3, active compounds read low 0.978 | S. cerevisiae deletion strains, locus YPR167C, strain met16, active compounds read low 0.981 | S. cerevisiae deletion strains, strain wtn01, active compounds read low 0.989 | S. cerevisiae strains, strain wild type, active compounds read low 0.995
